The values below come from PubChem BioAssay (Tox21).

Several values for one entry are separate records, joined by “and”; a condition that tells them apart may be missing. Equal entries are not always repeated. Unmarked numbers belong to inactive results. Results filed as inconclusive are left out. Activity calls are given as the source filed them. Unless noted, calls follow the shape of the dose curve; as a rule, active = well fitted curve in the direction sought with a large enough effect in the repeat runs; inconclusive = weak or mixed curves; inactive = no such curve, though single readings can be large; an effect the other way counts as inactive or inconclusive.

Assay [1] can be described thus: Human pregnane X receptor (PXR) small molecule agonists, qHTS cell viability counter screen (AID 1346977). Also: nearly all actives have a fitted effect of over 50% in size. Also: potency is read from the fitted curve at half-maximal effect. The method, boiled down: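 Cytotoxicity counter screen run in the same wells as the PXR luciferase assay, using PXR-Luc HepG2 cells in charcoal-stripped serum medium. Viability: CellTiter-Fluor fluorescence after 24hr compound treatment.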
On the technique in general: In qHTS, concentration-response curves come from the screen itself.

Assay [2] is described as follows: Caspase-3/7 induction in HepG2 cells by small molecules, qHTS assay (AID 1346978). Also: nearly all actives have a fitted effect of over 15% in size. The method, boiled down:
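Wild-type HepG2 cells (2,000/well) were settled 5 h at 37 C, 5% CO2, then exposed to compounds in DMSO for 17 h. Caspase-3/7 activity was read by luminescence 30 min after adding Caspase-Glo 3/7 reagent at room temperature.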

Assay [3] in a line: Caspase-3/7 induction in CHO-K1 cells by small molecules, qHTS cell viability counter screen (AID 1346979). Also: nearly all actives have a fitted effect of over 35% in size. Also: potency is read from the fitted curve at half-maximal effect. Put shortly:
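Cytotoxicity counter screen run in parallel with the caspase-3/7 assay: CHO-K1 cells, 16hr compound treatment at 37C, then CellTiter-Fluor for 1hr before fluorescence reading.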

The nature of assay [4]: Caspase-3/7 induction in CHO-K1 cells by small molecules, qHTS assay (AID 1346980). Also: nearly all actives have a fitted effect of over 15% in size. Put shortly:
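Wild-type cells were seeded at 1,500 per well and settled 5 hr at 37 C, 5% CO2, then exposed to DMSO-dissolved compounds for 17 hr. Caspase-Glo 3/7 reagent was added, and luminescence was read after 30min at room temperature.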

The nature of assay [5]: Caspase-3/7 induction in HepG2 cells by small molecules, qHTS cell viability counter screen (AID 1346981). Also: nearly all actives have a fitted effect of over 30% in size. Also: potency is read from the fitted curve at half-maximal effect. The method, boiled down:
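Fluorescence read-out of live-cell protease activity (CellTiter-Fluor) after 1 hr with reagent. This was measured in the same wells as the caspase-3/7 luminescence, on HepG2 cells exposed to DMSO-dissolved compounds for 16 hr at 37 C.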

The target of assay [6] is Nuclear receptor subfamily 1 group I member 2 (Homo sapiens) (UniProt O75469). Briefly: Human pregnane X receptor (PXR) small molecule agonists, qHTS assay (AID 1346982). Also: nearly all actives have a fitted effect of over 35% in size. Also: potency is read from the fitted curve at half-maximal effect. Put shortly: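 HepG2 PXR-Luc reporter line, 5% charcoal-stripped FBS; 5 hr pre-incubation, compound (DMSO) 24 hr at 37 C/5% CO2; ONE-Glo 30 min RT; luminescence read-out.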
The target of assay [7] is Acetylcholinesterase (Homo sapiens) (UniProt P22303). The experiment in a line: Acetylcholinesterase (AChE) small molecule antagonists: colormetric cell-based qHTS assay (AID 1347395; calls by dose curve; also: nearly all actives have a fitted effect of over 30% in size). Put shortly: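 Cells (SH-SY5Y, 2,000 per well) are seeded and left overnight at 37 C. Compound is added for 30 min, then DTNB and acetylthiocholine for a further 90 min at 37 C before absorbance-based thiocholine detection.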

Assay [8] shares this target. Briefly: Acetylcholinesterase (AChE) small molecule antagonists: enzyme-based qHTS assay (AID 1347397; calls by dose curve; also: nearly all actives have a fitted effect of over 55% in size). As to conditions: Potency: AChE enzyme activity inhibition; outcome: AChE enzyme activity inhibition. Put shortly:
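Tox21 library chemicals are tested in qHTS format against recombinant human AChE. The enzyme, dispensed at 50 mU/mL, sits with compound for 30 min at room temperature. A DTNB–acetylthiocholine cocktail follows, and colour is read after 10 min.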

For assay [9] the target is unchanged. Briefly: Acetylcholinesterase (AChE) small molecule antagonists: fluorescence cell-based qHTS assay (AID 1347398; calls by dose curve; also: nearly all actives have a fitted effect of over 50% in size). To be noted: Potency: AChE activity; outcome: AChE activity. The method, boiled down: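 Cellular AChE inhibition: SH-SY5Y cells treated with test chemical for 30 min at 37 C, then acetylthiocholine hydrolysis followed over 40 min at room temperature via thiocholine-reactive Thiolite Green fluorescence (490/520 nm).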

The target is the same in assay [10]. Briefly: Acetylcholinesterase (AChE) small molecule antagonists: enzyme-based qHTS assay with human liver microsomes (AID 1347399; calls by dose curve; also: nearly all actives have a fitted effect of over 60% in size). To be noted: Potency: qHTS inhibition; outcome: qHTS inhibition. Put shortly:
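Recombinant human AChE (50 mU/mL in the enzyme mix) and human liver microsomes (0.25 mg/mL final) were preincubated with compound and NADPH (0.25 mg/mL final) for 30 min at 37 C. Acetylthiocholine/DTNB was then added; thiocholine was read colorimetrically after 10 min at room temperature.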

For assay [11], the target named is Cytochrome P450 2D6 (Homo sapiens) (UniProt P10635). The experiment in a line: Cytochrome P450 Family 2 Subfamily D Member 6 (CYP2D6) small molecule antagonists: luciferase reporter qHTS assay (AID 1671196). Also: nearly all actives have a fitted effect of over 50% in size. Also: potency is read from the fitted curve at half-maximal effect. Put shortly: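 Luminogenic proluciferin substrate, CYP2D6 enzyme; 10 min RT preincubation with compound, NADPH regeneration system added, 1 h RT. Stop/detection reagent, 20 min RT, luminescence read (RLU). Signal proportional to CYP activity.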
A general note: In a reporter assay the amount or activity of a reporter protein is the signal.

For assay [12], the target named is Cytochrome P450 2C19 (Homo sapiens) (UniProt P33261). The experiment in a line: Cytochrome P450 Family 2 Subfamily C Member 19 (CYP2C19) small molecule antagonists: luciferase reporter qHTS assay (AID 1671197). Also: nearly all actives have a fitted effect of over 65% in size. Also: potency is read from the fitted curve at half-maximal effect. The method, boiled down: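 First, compounds are pinned into enzyme-substrate mix and held 10 min at room temperature. Second, NADPH regeneration solution is added and plates incubate 1 h at 37C. Third, detection reagent is added and luminescence read after 20 min.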

Assay [13] deals with Cytochrome P450 2C9 (Homo sapiens) (UniProt P11712). The experiment in a line: Cytochrome P450 Family 2 Subfamily C Member 9 (CYP2C9) small molecule antagonists: luciferase reporter qHTS assay (AID 1671198). Also: nearly all actives have a fitted effect of over 50% in size. Also: potency is read from the fitted curve at half-maximal effect. The method, boiled down:
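CYP2C9 activity was measured with a P450-Glo proluciferin substrate. Enzyme–substrate mix was held with compound for 10 min at room temperature, then NADPH regeneration solution was added for 1 h at 37C. Luciferin product was read as luminescence.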

Assay [14] concerns the target Voltage-gated inwardly rectifying potassium channel KCNH2 (Homo sapiens) (UniProt Q12809). The experiment in a line: Human Ether-a-go-go-Related Gene (hERG) channel small molecule antagonists: fluorescence cell-based qHTS assay (AID 1671200). The method, boiled down:
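Fluorescence at 540 nm emission (480 nm excitation) was recorded kinetically for 2 min at 1-second intervals once the thallium-containing stimulus reached cells previously loaded with FluxOR II dye.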

The target in assay [15] is Cytochrome P450 3A4 (Homo sapiens) (UniProt P08684). The experiment in a line: Cytochrome P450 Family 3 Subfamily A Member 4 (CYP3A4) small molecule antagonists: luciferase reporter qHTS assay (AID 1671201). The method, boiled down: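 qHTS, 1536-well. CYP3A4 + proluciferin substrate, cpd 10 min RT → NADPH regen 1 h RT → detection reagent 20 min → luminescence (RLU). Ketoconazole positive control.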

Assay [16] deals with Cytochrome P450 1A2 (Homo sapiens) (UniProt P05177). Briefly: Cytochrome P450 Family 1 Subfamily A Member 2 (CYP1A2) small molecule antagonists: luciferase reporter qHTS assay (AID 1671199). Also: nearly all actives have a fitted effect of over 50% in size. Also: potency is read from the fitted curve at half-maximal effect. The method, boiled down:
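Luminescence readout (relative luminescence units) after luciferin detection reagent, 20 min RT. Preceded by 1 h room-temperature CYP1A2 reaction with NADPH regeneration solution following 10 min compound preincubation with enzyme and proluciferin substrate. Furafylline positive control.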

The target of assay [17] is Nuclear receptor subfamily 1 group I member 2 (Rattus norvegicus) (UniProt Q9R1A7). Briefly: Rat pregnane X receptor (rPXR) activation by small molecules, qHTS assay (AID 1346983). Also: nearly all actives have a fitted effect of over 20% in size. To be noted: rPXR luciferase reporter cells, One-Glo luminescence, 24 h; hits give high values. Put shortly: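 Cell-based rPXR luciferase reporter assay, 2,000 cells per well, rested 5hr at 37 C before compound addition in DMSO, then 24 hr at 37 C. One-Glo reagent was added and luminescence read after 30 min at room temperature.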

Assay [18] concerns the target Nuclear receptor subfamily 1 group I member 2 (Homo sapiens) (UniProt O75469). The experiment in a line: CYP3A4 induction through human pregnane X receptor (PXR) by small molecules, qHTS assay (AID 1346984). Also: nearly all actives have a fitted effect of over 40% in size. The method, boiled down: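 HepG2-derived DPX-2 line carrying PXR plus a CYP3A4-promoter luciferase reporter; cells plated 5 hr, compound-exposed 24 hr at 37C. CYP3A4 activity probed with 3uM (final) Luciferin-IPA for 3hr, then luciferase read after One-Glo.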

Assay [19] shares this target. Briefly: Human pregnane X receptor (PXR) activation by small molecules, qHTS assay (AID 1346985). Also: nearly all actives have a fitted effect of over 40% in size. Put shortly:
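DPX-2 cells (HepG2 co-transfected with a PXR response element and a CYP3A4-promoter luciferase construct) were seeded at 2,000 per well, rested 5 hr at 37C, then exposed to DMSO-dissolved compounds for 24 hr. Activation was read as luciferase luminescence.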
% is scaled to controls: 0 for no effect and ±100 for the full control effect.

Acetylcholinesterase (Homo sapiens), sequence (P22303 whole entry, looked up): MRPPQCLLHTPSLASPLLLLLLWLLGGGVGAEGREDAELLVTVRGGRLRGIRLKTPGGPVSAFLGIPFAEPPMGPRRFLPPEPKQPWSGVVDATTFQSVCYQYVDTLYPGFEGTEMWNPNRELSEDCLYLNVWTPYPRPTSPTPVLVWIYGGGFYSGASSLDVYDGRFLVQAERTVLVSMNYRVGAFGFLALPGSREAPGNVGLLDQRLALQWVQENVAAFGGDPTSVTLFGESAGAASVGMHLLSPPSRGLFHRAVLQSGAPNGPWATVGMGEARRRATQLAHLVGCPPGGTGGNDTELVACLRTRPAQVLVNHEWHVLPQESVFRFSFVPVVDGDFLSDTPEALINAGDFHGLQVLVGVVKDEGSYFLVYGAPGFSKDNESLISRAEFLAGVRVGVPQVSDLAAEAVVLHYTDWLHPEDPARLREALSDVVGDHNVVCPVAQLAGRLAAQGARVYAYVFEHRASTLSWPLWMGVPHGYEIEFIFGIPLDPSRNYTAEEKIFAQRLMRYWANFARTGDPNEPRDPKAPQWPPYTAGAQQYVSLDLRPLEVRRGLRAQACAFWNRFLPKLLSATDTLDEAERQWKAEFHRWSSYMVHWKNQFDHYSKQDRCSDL
Cytochrome P450 1A2 (Homo sapiens), sequence (P05177 whole entry, looked up): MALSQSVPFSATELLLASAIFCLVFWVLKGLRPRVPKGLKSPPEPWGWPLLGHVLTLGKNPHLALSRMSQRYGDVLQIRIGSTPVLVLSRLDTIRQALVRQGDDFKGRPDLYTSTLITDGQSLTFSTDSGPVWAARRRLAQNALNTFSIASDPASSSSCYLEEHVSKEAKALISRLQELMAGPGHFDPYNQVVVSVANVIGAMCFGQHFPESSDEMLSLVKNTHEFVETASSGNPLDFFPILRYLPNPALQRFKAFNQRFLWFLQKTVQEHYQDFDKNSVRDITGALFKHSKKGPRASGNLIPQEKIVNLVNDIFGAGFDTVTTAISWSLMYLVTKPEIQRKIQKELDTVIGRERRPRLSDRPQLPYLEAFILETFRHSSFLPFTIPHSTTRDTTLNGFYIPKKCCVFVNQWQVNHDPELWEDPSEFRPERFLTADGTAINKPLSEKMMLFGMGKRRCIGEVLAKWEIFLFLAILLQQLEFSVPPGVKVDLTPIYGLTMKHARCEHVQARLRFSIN
Nuclear receptor subfamily 1 group I member 2 (Homo sapiens), sequence (O75469 whole entry, looked up): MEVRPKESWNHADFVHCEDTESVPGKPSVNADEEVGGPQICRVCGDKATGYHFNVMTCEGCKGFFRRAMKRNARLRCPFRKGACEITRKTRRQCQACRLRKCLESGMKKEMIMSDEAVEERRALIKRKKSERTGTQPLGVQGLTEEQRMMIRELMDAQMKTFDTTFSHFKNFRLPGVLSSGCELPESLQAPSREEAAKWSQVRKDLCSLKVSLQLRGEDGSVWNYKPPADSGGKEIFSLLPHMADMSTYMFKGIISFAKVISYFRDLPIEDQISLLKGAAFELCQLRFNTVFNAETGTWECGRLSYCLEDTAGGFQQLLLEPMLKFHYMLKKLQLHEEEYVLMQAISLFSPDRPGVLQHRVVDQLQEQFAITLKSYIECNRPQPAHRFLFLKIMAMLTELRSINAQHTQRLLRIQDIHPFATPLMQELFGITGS
Voltage-gated inwardly rectifying potassium channel KCNH2 (Homo sapiens), sequence (Q12809 whole entry, looked up): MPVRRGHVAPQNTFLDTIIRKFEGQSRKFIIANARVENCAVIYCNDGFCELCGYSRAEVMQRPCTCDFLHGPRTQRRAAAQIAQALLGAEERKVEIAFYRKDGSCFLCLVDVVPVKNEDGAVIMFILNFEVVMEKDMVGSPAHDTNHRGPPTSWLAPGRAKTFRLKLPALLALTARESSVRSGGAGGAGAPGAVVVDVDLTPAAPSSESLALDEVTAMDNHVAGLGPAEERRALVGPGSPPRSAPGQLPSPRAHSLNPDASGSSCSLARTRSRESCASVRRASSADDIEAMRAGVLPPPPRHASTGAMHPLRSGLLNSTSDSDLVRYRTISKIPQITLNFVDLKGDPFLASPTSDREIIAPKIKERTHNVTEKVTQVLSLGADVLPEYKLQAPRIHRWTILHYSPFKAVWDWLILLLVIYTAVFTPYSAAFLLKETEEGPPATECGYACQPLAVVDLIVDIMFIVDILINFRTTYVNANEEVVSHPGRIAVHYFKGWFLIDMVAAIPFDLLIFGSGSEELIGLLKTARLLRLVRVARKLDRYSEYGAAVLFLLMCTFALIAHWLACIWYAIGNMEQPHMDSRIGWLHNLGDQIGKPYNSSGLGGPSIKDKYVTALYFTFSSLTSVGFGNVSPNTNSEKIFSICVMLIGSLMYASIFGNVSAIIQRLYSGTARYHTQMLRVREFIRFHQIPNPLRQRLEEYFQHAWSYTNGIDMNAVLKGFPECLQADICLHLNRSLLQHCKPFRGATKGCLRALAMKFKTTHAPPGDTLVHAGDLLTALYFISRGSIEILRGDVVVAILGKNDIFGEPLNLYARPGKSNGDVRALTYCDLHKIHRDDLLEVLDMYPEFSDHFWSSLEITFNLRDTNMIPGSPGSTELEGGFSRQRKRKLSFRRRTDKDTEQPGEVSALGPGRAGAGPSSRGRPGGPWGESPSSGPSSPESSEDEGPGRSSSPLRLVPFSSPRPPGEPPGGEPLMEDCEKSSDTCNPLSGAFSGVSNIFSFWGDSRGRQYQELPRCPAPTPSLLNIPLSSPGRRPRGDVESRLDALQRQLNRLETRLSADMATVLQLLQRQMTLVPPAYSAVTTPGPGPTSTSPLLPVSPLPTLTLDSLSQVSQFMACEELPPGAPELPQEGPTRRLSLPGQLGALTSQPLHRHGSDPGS
Cytochrome P450 2D6 (Homo sapiens), sequence (P10635 whole entry, looked up): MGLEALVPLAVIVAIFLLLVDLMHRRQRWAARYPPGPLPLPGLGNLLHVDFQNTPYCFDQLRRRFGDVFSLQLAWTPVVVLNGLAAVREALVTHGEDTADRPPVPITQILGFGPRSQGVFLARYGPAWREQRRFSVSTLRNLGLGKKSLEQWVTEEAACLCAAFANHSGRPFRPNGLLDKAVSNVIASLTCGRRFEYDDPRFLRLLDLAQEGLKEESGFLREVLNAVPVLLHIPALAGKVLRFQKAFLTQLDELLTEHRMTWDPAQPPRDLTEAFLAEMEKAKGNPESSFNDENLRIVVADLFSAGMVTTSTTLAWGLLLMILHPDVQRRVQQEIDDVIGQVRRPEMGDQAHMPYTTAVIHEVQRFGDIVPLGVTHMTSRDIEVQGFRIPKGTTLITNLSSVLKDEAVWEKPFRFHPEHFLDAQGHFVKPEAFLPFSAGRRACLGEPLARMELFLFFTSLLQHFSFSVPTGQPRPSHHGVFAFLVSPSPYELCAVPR
Cytochrome P450 2C19 (Homo sapiens), sequence (P33261 whole entry, looked up): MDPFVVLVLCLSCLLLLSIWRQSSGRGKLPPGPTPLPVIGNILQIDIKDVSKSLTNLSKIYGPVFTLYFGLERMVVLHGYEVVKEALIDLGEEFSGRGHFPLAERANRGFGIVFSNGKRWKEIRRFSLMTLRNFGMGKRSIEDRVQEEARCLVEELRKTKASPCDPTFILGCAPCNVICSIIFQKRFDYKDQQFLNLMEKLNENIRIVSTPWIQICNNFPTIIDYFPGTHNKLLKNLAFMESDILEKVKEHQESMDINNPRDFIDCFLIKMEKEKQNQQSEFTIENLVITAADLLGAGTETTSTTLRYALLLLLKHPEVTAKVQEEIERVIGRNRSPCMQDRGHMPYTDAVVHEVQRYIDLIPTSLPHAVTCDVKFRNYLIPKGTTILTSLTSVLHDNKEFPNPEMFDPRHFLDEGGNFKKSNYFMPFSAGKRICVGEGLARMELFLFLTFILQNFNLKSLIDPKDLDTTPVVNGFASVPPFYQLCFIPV
Cytochrome P450 3A4 (Homo sapiens), sequence (P08684 whole entry, looked up): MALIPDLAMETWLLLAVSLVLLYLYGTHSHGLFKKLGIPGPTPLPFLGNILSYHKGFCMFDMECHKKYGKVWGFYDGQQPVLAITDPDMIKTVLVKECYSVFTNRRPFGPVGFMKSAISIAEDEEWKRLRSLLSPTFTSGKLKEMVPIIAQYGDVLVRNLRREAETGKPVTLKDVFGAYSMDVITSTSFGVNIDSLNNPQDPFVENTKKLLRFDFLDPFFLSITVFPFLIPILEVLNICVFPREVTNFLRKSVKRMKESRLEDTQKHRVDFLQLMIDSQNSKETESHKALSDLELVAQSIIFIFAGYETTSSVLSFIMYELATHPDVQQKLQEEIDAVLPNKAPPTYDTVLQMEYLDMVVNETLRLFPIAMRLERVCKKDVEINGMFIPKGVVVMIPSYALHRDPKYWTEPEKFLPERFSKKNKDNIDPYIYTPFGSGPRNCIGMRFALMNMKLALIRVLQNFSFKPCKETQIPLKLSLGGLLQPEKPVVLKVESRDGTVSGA
Cytochrome P450 2C9 (Homo sapiens), sequence (P11712 whole entry, looked up): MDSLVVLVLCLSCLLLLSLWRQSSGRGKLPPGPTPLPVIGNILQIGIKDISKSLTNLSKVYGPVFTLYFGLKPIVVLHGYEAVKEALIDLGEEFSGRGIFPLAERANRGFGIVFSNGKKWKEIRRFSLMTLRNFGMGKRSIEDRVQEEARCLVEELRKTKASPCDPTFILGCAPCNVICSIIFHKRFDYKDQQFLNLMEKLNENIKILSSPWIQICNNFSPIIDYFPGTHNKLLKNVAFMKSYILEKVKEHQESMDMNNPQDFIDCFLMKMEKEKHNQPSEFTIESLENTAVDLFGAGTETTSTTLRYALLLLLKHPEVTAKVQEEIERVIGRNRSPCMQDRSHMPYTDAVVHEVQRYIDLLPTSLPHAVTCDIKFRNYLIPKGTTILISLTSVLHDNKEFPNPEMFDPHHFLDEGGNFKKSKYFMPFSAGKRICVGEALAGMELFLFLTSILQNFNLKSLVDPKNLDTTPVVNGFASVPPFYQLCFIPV

Consider `CCC1CCC(=O)O1` (stereo not drawn), for which the Potency entry in assay [1], in assay [2], in assay [3], in assay [4], in assay [5] and in assay [6] was “inactive” in each case. Also, the Potency entry in assay [7], in [8], in assay [9], in [10], in assay [11] and in assay [13] was “inactive” each time. The Potency entry in [14] and in [15] was “inactive” in each case. Also, the Potency in assay [12] is 45.2 µM (active).
As to `CCOc1cccc(C2(N3CCN(c4ccccc4)CC3)CCC(C)CC2)c1` (stereo not drawn), the Potency result in assay [1], in [2], in [3], in assay [4], in [5] and in [6] was “inactive” each time. Besides, the Potency entry in [11], in assay [12], in [14] and in assay [15] was “inactive” each time. Further, the compound was classed as inactive in [7], in [8], in assay [9] and in assay [10]. Besides, the Potency in assay [16] was 20 µM (active).
Consider `CCCC[N+]1(C)[C@@H]2CC(OC(=O)[C@H](CO)c3ccccc3)C[C@H]1[C@@H]1O[C@@H]12` (stereo partly drawn), for which the Potency entry in assay [1], in [2], in assay [3], in assay [4], in assay [5] and in [6] was “inactive” in each case. The Potency result in [19], in assay [8], in assay [9], in assay [10], in assay [12] and in assay [13] was “inactive” each time. The Potency result in assay [16], in assay [14] and in assay [15] was “inactive” throughout. Further, the max activation in [17] was -0.805%. Moreover, the compound was called inactive in assay [18]. Also, the Potency in assay [11] was 1.55 µM (active).
Regarding `CC(CC(C(N)=O)(c1ccccc1)c1ccccc1)N(C)C` (stereo not drawn), the Potency entry in assay [1], in [2], in assay [3], in [4], in assay [5] and in assay [6] was “inactive” throughout. In addition, the Potency result in assay [7], in assay [8], in [9], in assay [10], in assay [12] and in [13] was “inactive” throughout. Moreover, the Potency result in [16], in assay [14] and in assay [15] was “inactive” throughout. In assay [11], the Potency is 6.17 µM (active).
For the compound `OCCCl`, the Potency entry in assay [1], in assay [2], in assay [3], in assay [4], in assay [5] and in assay [6] was “inactive” throughout. In addition, the Potency entry in assay [7], in assay [8], in assay [9], in [10], in assay [11] and in assay [12] was “inactive” throughout. In addition, the Potency entry in assay [13], in [16], in [14] and in assay [15] was “inactive” each time.
Consider `CN(C)c1ccc(N=O)cc1`, for which the Potency in assay [1] is 44.7 µM (active) and 27.3 µM (active); in assay [3], 7.72 µM (active) and 8.63 µM (active); in [5], 54.6 µM (active) and 61.1 µM (active); in assay [6], 21.8 µM (active) and 9.69 µM (active); in assay [11], 17.9 µM (active) and 25.2 µM (active); in assay [12] it was 5.66 µM (active) and 8.94 µM (active). The Potency in assay [13] is 35.7 µM (active) and 39.9 µM (active); in assay [16] it was 35.7 µM (active) and 39.9 µM (active). Besides, the Potency entry in assay [2], in assay [4], in assay [7], in [8], in assay [9] and in [10] was “inactive” in each case. For the same compound, the Potency entry in assay [14] is “inactive”.
With `CC[N+]1(C)CCCC(OC(=O)C(O)(c2ccccc2)c2ccccc2)C1` (stereo not drawn), the Potency result in assay [1], in assay [2], in assay [3], in assay [4], in assay [5] and in assay [6] was “inactive” each time. For the same compound, the Potency result in assay [19], in assay [7], in assay [8], in assay [9], in assay [10] and in [12] was “inactive” throughout. For the same compound, the Potency entry in [16], in assay [14] and in assay [15] was “inactive” throughout. In assay [17], the max activation is 2.38%. Also, in assay [18], the outcome was inactive. Also, the Potency in [11] is 2.75 µM (active).
